High-throughput results deposited in PubChem BioAssay by several laboratories.
Shown are actives, neighbours in structure and some others; about 27% of the full set was active somewhere.
CYP2C19 inh = blockers of cytochrome P450 2C19 activity – biochemical, luminescence, ADME assay, primary screen; P33261; CYP2C19 Supersomes, luciferin-H EGE luminescence, 30 min; inhibition, % at 5 µM; actives 21% (n = 96,000);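 active = CYP2C19 inhibition above a set limit at 5 µM in the primary screen, cut at about 50% in these data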
CYP2C9 inhib = blockers of cytochrome P450 2C9 activity – biochemical, luminescence, ADME assay, primary screen; CYP2C9 Supersomes, luciferin-H conversion; P11712; actives 20% (n = 96,000); inhibition, % at 5 µM; AID 777, 2007;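 active = blocking of liver enzyme CYP2C9 beyond about 50% at 5 µM, limit read from the data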
Target sequence (P11712 whole entry, looked up): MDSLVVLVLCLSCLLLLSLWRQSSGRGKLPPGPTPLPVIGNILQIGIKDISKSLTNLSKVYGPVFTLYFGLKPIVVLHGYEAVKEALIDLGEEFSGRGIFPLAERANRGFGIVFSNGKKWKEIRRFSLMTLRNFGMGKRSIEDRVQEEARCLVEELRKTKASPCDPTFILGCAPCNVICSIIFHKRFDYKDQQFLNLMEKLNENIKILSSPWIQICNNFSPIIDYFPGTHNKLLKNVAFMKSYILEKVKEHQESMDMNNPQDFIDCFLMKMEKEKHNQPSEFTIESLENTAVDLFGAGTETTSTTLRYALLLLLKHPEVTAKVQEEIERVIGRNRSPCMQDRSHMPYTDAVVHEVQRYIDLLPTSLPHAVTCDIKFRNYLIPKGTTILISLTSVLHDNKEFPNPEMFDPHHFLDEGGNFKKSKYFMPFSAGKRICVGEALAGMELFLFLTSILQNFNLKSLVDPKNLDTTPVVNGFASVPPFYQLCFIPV
CYP2C19 activ = human CYP2C19 activators, primary screen, biochemical, luminescence; Cytochrome P450 2C19 (Homo sapiens), P33261; recombinant CYP2C19, luciferin-H EGE luminescence; hits give high values; 0 = fully inhibited enzyme, 1 = untreated enzyme; activation factor at 5 µM; 96,000 tested, under 10 active; AID 1025, 2008;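 active = activation factor of at least 2 at 5 µM in the primary screen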
CYP2C9 activ = human CYP2C9 activators, primary screen, biochemical, luminescence. actives 1.4% (n = 96,000). recombinant CYP2C9, luciferin-H conversion; hits give high values; factor 1 = untreated enzyme, 0 = blocked. activation factor at 5 µM;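 active = activation factor of 2 or more for CYP2C9 at a 5 µM dose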
Cav3 T inh = Cav3.2 calcium influx blockers – cell-based, Fluo-4 calcium fluorescence, FDSS, MLSMR library, primary screen. AID 449739, 2010. Cav3.2-expressing cells; hits give low values. B-score at 10 µM. Voltage-dependent T-type calcium channel subunit alpha-1H (Homo sapiens), O95180. actives 4% (n = 100,000);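 active = single-dose well whose peak fluorescence ratio is a statistical outlier from its plate by either plate-standardised score or position-corrected B-score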
Large screens that a line does not name were inactive.

O=C1NC(=S)NC(=O)C12C(c1ccc(F)cc1)NC(=S)NC2c1ccc(F)cc1 (centres undefined)	none
COC(=O)C1=C(c2cc3ccccc3o2)C[C@@H]2CC[C@H]1N2C(=O)NCc1ccco1	none (no result: CYP2C19 inh, CYP2C9 inhib, CYP2C19 activ, CYP2C9 activ)
Cc1nc2ccccc2c(=O)n1-c1cccc(O)c1	none
CCN(CC)C1=NC(=[N+](CC)CC)c2ccccc21	none
CCC(=O)c1cn(Cc2ccc(C#N)cc2)c2ccccc12	none
O=C(NC(Oc1ccccc1)C(Cl)(Cl)Cl)c1ccccc1 (centres undefined)	none
COC(=O)C1=C(c2cccc(OC)c2OC)C[C@@H]2CC[C@H]1N2C(=O)N1CCCCC1	none (no result: CYP2C19 inh, CYP2C9 inhib, CYP2C19 activ, CYP2C9 activ)
CN(C)C1(c2nnnn2-c2ccc(Cl)cc2)CCCCC1	CYP2C19 inh 93 (no result: Cav3 T inh)
CCC(C)C12CN3CCN(CC(C)(C3)C1=O)C2 (centres undefined)	CYP2C19 inh 76.2, CYP2C9 inhib 76.8
CCCCP(=O)(O)CCC(=O)O	none
COc1cccc(N2CCN(Cc3cccc(Cl)c3)CC2)c1	CYP2C19 inh 95, CYP2C9 inhib 79
CCOC(=O)C(NC(=O)CC)(Nc1ccc(C(O)(C(=O)OCC)C(F)(F)F)cc1C)C(F)(F)F (centres undefined)	CYP2C9 inhib 54.1
CN1CCN(c2ccc(C(N)=O)cc2N)CC1	none
COc1ccc(C(=O)C2(C)N(O)C(C)C(c3cccs3)=[N+]2[O-])cc1 (centres undefined)	none
Cc1cccn2c(=O)c3c(nc12)N1CCC(Cc2ccccc2)CC1C1(C3)C(=O)N(C)C(=O)N(C)C1=O (centres undefined)	CYP2C9 inhib 91
COC(=O)c1ccc(N2C(=O)CC(N3CCC(n4c(=O)[nH]c5ccccc54)CC3)C2=O)cc1 (centres undefined)	CYP2C19 inh 60
O=C1CN=C(c2cccs2)c2c(sc3c2CCCC3)N1	none
O=C(c1csc2c1CCCCC2)N1CCC2(CC1)OCCO2	CYP2C19 inh 98.4
CC(C)=CCC12CN3CCN(CC(C3)C1=O)C2	none
C=CCn1c(O)c(C(=O)CCCCCC)c(=O)[nH]c1=O	CYP2C9 inhib 57
CC(C)C(=O)c1cn(Cc2ccc(C#N)cc2)c2ccccc12	Cav3 T inh -5.6 (no result: CYP2C19 inh, CYP2C9 inhib, CYP2C19 activ, CYP2C9 activ)
NCC(CC(=O)O)c1ccc(Cl)cc1 (centres undefined)	none
CCCCCCN=C(C)c1c(O)n(CCCC)c(=O)[nH]c1=O	CYP2C19 inh 55, CYP2C9 inhib 66
C[N+](C)(C)c1ccccc1	none (no result: CYP2C19 inh, CYP2C9 inhib, CYP2C19 activ, CYP2C9 activ)
CC(O)(CS(=O)(=O)c1cccc(C(F)(F)F)c1)C(=O)Nc1cccc(C(F)(F)F)c1 (centres undefined)	CYP2C19 inh 51.3
O/N=C1/C(=C\c2ccccc2)N2CCC1CC2	CYP2C19 inh 83
Cc1[nH]c2ccccc2c1C1=CCNCC1	CYP2C9 inhib 74.4
CCN1C(=O)c2ccccc2Sc2ccc(C(=O)N3CCC4(CC3)OCCO4)cc21	CYP2C9 inhib 82.6 (no result: Cav3 T inh)
CC12CN3CC(C)(CN(C1)C3c1ccco1)C2=O (centres undefined)	none
CN(C)CCOC(=O)c1cn(Cc2ccccc2)c2ccccc12	none (no result: Cav3 T inh)
O=c1cccc2n1CC1CC2CN(C(c2ccccc2)c2sc3ncnn3c2O)C1 (centres undefined)	none
CCn1cc(C(=O)c2cccs2)c2ccccc21	CYP2C9 activ 3.1
COC(=O)C1=C(N)Oc2c(c(=O)oc3ccccc23)C1c1cccnc1 (centres undefined)	CYP2C9 inhib 92
CC(=NCCN1CCOCC1)c1c(O)n(C2CCCCC2)c(=O)[nH]c1=O	none
CC(C)CC1C(C#N)=C(N)Oc2c1c(=O)oc1ccccc21 (centres undefined)	CYP2C9 inhib 77
CCC1=CCN(CCc2c(C)[nH]c3ccccc23)CC1	none (no result: CYP2C19 inh, CYP2C9 inhib, CYP2C19 activ, CYP2C9 activ)
S=C(c1ccc(Cl)cc1)N1CCOCC1	CYP2C19 inh 66
CCCCn1c(O)c(C(C)=NCCCn2ccnc2)c(=O)[nH]c1=O	CYP2C9 inhib 90
O=C(Cn1cnc2sc3c(c2c1=O)CCCC3)NCCC(=O)N1CCC2(CC1)OCCO2	none (no result: CYP2C19 inh, CYP2C9 inhib, CYP2C19 activ, CYP2C9 activ)
O=C1Nc2ccc(Br)cc2C(c2ccccc2Cl)=NC1O (centres undefined)	none (no result: CYP2C19 inh, CYP2C9 inhib, CYP2C19 activ, CYP2C9 activ)
C=C1C(O)(c2ccccc2)C2CC[N+]1(C)CC2 (centres undefined)	none
COc1cc(C2NCc3ccccc3-n3cccc32)ccc1O (centres undefined)	CYP2C19 inh 73.0, CYP2C9 inhib 66.1
CP(=O)(O)CCCN	CYP2C19 inh 61
O=C(Cc1ccccc1)N1CCN(Cc2c[nH]c3ccccc23)CC1	CYP2C19 inh 62
Cc1ccc(CCN2CC(C(=O)N3CCC4(CC3)OCCO4)CC2=O)cc1 (centres undefined)	none
O=C(c1cccn2c(=O)c3cc(Br)ccc3nc12)N1CCC2(CC1)OCCO2	CYP2C9 inhib 54.8
CCC(C)N1CCN(C(=O)Cc2ccccc2)CC1 (centres undefined)	none
CCOC(=O)c1c(C)[nH]c(C(=O)C(Cc2ccccc2)N(C)C)c1C (centres undefined)	CYP2C9 inhib 84 (no result: Cav3 T inh)
CCc1nc2ccccc2c(=O)n1-c1ccc2ccccc2c1	CYP2C19 inh 93
CC(=O)OC[C@]12CCC(C)=C[C@H]1O[C@@H]1[C@H](O)[C@@H](OC(C)=O)[C@@]2(C)[C@]12CO2	none (no result: CYP2C19 inh, CYP2C9 inhib, CYP2C19 activ, CYP2C9 activ)
O=C(c1ccccc1F)c1cn(CC(=O)N2CCCCC2)c2ccccc12	CYP2C19 inh 80
CN(C)C1(c2nnnn2CCOC(=O)Nc2ccc(Cl)cc2)CCCCC1	CYP2C19 inh 100, CYP2C9 inhib 87, Cav3 T inh -3
Cc1sc2ncn(CC(=O)N3CCC4(CC3)OCCO4)c(=O)c2c1C	none
O=C1NC(=O)N(CCNc2ncc(C(F)(F)F)cc2Cl)C(=O)C1/C=N/OCc1c(F)cccc1Cl (centres undefined)	none (no result: Cav3 T inh)
CCN(CC)CCN=C(C)c1c(O)n(-c2ccccc2OC)c(=O)[nH]c1=O	none
CC(=NCCN1CCCCC1)c1c(O)n(-c2ccc(Cl)cc2)c(=O)[nH]c1=O	none
COc1ccc2c(c1)c(C(=O)O)c(C)n2C(C)C	none (no result: CYP2C19 inh, CYP2C9 inhib, CYP2C19 activ, CYP2C9 activ)
CC(O)(CS(=O)(=O)c1ccccc1)C(=O)Nc1ccc(C(F)(F)F)cc1 (centres undefined)	CYP2C19 inh 64.8
CCN(CC)c1ccc(N=Cc2c(O)n(Cc3ccccc3)c(=O)[nH]c2=O)cc1	Cav3 T inh -4.35
CCOC(=O)c1nc2ccccc2c(=O)n1-c1cccc(C)c1	CYP2C9 inhib 52
CC(C)(C)NC(=O)Cn1cc(C(=O)c2ccccc2F)c2ccccc21	none
Cc1ccc2c(c1)CC1(CN2C)C(=O)NC(=O)N(c2cc(C)ccc2C)C1=O (centres undefined)	CYP2C9 inhib 58.9
CCCCc1ccc2[nH]cc(CCN)c2c1	CYP2C9 inhib 63
O=C1CC(=O)N(c2ccc3c(c2)OCO3)C(=O)N1	none
CCC(=NCc1ccco1)c1c(O)n(-c2ccc(C)cc2)c(=O)[nH]c1=O	none
CC(Cc1ccccc1)[n+]1cc(/N=C(\[O-])Nc2ccccc2)on1 (centres undefined)	CYP2C9 inhib 72
